According to PubChem BioAssay (NCI):
About 83,000 compounds went through this panel and 20% of them were active in at least one assay; those are over-represented in the sample as a whole.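 In brief: 96-well plates, 48 h treatment, single concentration, percent growth endpoint.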 Values without a mark were called inactive. Activity calls are given as the source filed them. How the source made its calls: active means growth percent below 10; inactive means the rest.

What was measured:
Assay in all cases: NCI-60 one-dose screen, 48 h (100 = growth as untreated, 0 = no growth, -100 = all killed)
Conditions in all cases: 10 µM unless noted
[1] = test system: HCT-15 colon
[2] = test system: HT29 colon
[3] = test system: SNB-75 CNS
[4] = test system: SNB-19 CNS
[5] = test system: U251 CNS
[6] = test system: PC-3 prostate
[7] = test system: SK-MEL-5 melanoma
[8] = test system: UACC-62 melanoma
[9] = test system: LOX IMVI melanoma
[10] = test system: SK-MEL-28 melanoma
[11] = test system: SK-MEL-2 melanoma
[12] = test system: EKVX NSCLC
[13] = test system: SN12C renal
[14] = test system: UO-31 renal
[15] = test system: TK-10 renal
[16] = test system: ACHN renal
[17] = test system: CAKI-1 renal
[18] = test system: A498 renal
[19] = test system: MOLT-4 leukemia
[20] = test system: CCRF-CEM leukemia

SMILES: COc1cc(-c2nn(C(C)(C)C)cc2-c2ccnc(NCCCNS(=O)(=O)c3ccc(F)cc3)n2)ccc1Cl
- growth [1]: 59.7%
- growth [2]: 73.2%
- growth [3]: 48.1%
- growth [4]: 92.9%
- growth [5]: 89.3%
- growth [6]: 51.5%
- growth [7]: 85%
- growth [8]: 72.2%
- growth [9]: 74.8%
- growth [10]: 89.8%
- growth [11]: 86.9%
- growth [12]: 39%
- growth [13]: 52.5%
- growth [14]: 42.3%
- growth [15]: 68.8%
- growth [16]: 83.6%
- growth [17]: 25%
- growth [18]: 51.9%
- growth [19]: 49.5%

SMILES: COc1cc(-c2nn(C(C)(C)C)cc2-c2ccnc(NCCCNS(=O)(=O)c3ccc(C)cc3)n2)ccc1Cl
- growth [1]: 80.5%
- growth [2]: 78.3%
- growth [3]: 54.7%
- growth [4]: 100%
- growth [5]: 92.3%
- growth [6]: 58.1%
- growth [7]: 83.1%
- growth [8]: 68.3%
- growth [9]: 72.7%
- growth [10]: 101%
- growth [11]: 87.4%
- growth [12]: 46.1%
- growth [13]: 60.8%
- growth [14]: 44%
- growth [15]: 65.2%
- growth [16]: 89.6%
- growth [17]: 27.4%
- growth [18]: 30.9%
- growth [19]: 44.8%

SMILES: O=C(CCn1c[n+](CC(=O)c2ccc(-c3ccccc3)cc2)c2ccccc21)Nc1cccc2cccnc12
- growth [1]: 93.8%
- growth [2]: 51.8%
- growth [3]: 41%
- growth [4]: 41.6%
- growth [5]: 42.9%
- growth [6]: 30.9%
- growth [7]: 20.8%
- growth [8]: 15.1%
- growth [9]: 57.9%
- growth [10]: 38.9%
- growth [11]: 65.4%
- growth [12]: 61.9%
- growth [13]: 53.6%
- growth [14]: 82.6%
- growth [15]: 97.5%
- growth [16]: 103%
- growth [17]: 77.7%
- growth [18]: 88.7%
- growth [19]: 47.9%

SMILES: CC(C)(O)c1cncc(-c2ccc3ncnc(NCc4ccccc4)c3c2)c1
- growth [1]: 103%
- growth [2]: 96.7%
- growth [3]: 31%
- growth [4]: 91.8%
- growth [5]: 109%
- growth [6]: 84.1%
- growth [7]: 87.6%
- growth [8]: 84.3%
- growth [9]: 57.2%
- growth [10]: 88%
- growth [11]: 107%
- growth [12]: 32.7%
- growth [13]: 57.6%
- growth [14]: 37.1%
- growth [15]: 42.8%
- growth [16]: 66.4%
- growth [17]: 42.6%
- growth [18]: 5.8% (active)
- growth [19]: 98.6%

SMILES: CCOc1ccccc1NC1=C(Cl)C(=O)c2nc(C)ccc2C1=O
- growth [1]: -76.6% (active)
- growth [2]: 20%
- growth [3]: 101%
- growth [4]: 46.5%
- growth [5]: 37.9%
- growth [6]: 4.34% (active)
- growth [7]: -97.8% (active)
- growth [8]: -29.1% (active)
- growth [9]: -82.2% (active)
- growth [10]: 14.6%
- growth [11]: -15.7% (active)
- growth [12]: -2.24% (active)
- growth [13]: -51% (active)
- growth [14]: -93% (active)
- growth [15]: 124%
- growth [16]: -99.1% (active)
- growth [18]: 78.8%
- growth [20]: -6.33% (active)
- growth [19]: -24.9% (active)

SMILES: COc1ccccc1-n1cc(C#N)c(N)c1C(=O)c1ccc(Cl)cc1
- growth [1]: 36.2%
- growth [2]: 52.8%
- growth [3]: 62.3%
- growth [4]: 69.4%
- growth [5]: 91.9%
- growth [6]: 58%
- growth [7]: 60.1%
- growth [8]: 46.3%
- growth [9]: 67.9%
- growth [10]: 74.3%
- growth [11]: 78.4%
- growth [12]: 86.9%
- growth [13]: 90%
- growth [14]: 77.4%
- growth [15]: 107%
- growth [16]: 93%
- growth [18]: 57%
- growth [20]: 76.3%
- growth [19]: 64.2%

SMILES: Nc1ncc(-c2ccc3ncnc(N4CCc5cc(F)c(F)cc54)c3c2)cn1
- growth [1]: 23.1%
- growth [2]: 33.1%
- growth [3]: 27.3%
- growth [4]: 43.1%
- growth [5]: 41.2%
- growth [6]: 17.7%
- growth [7]: 16.2%
- growth [8]: 9.67% (active)
- growth [9]: 11.1%
- growth [10]: 33.2%
- growth [11]: 33.2%
- growth [12]: 18.7%
- growth [13]: 25.1%
- growth [14]: 8.51% (active)
- growth [15]: -2.82% (active)
- growth [16]: 19.5%
- growth [17]: 15.3%
- growth [18]: -42.9% (active)
- growth [19]: 8.56% (active)

SMILES: Nc1ncc(-c2ccc3ncnc(N4CCc5cc(F)c(Cl)cc54)c3c2)cn1
- growth [1]: 18.2%
- growth [2]: 24.1%
- growth [3]: -32.2% (active)
- growth [4]: 43%
- growth [5]: 45%
- growth [6]: 10.5%
- growth [7]: 29.2%
- growth [8]: 22.2%
- growth [9]: 9.68% (active)
- growth [10]: 40.5%
- growth [11]: 17.1%
- growth [12]: -9.64% (active)
- growth [13]: 17.9%
- growth [14]: 7.96% (active)
- growth [15]: -15% (active)
- growth [16]: 13.4%
- growth [17]: -9.07% (active)
- growth [18]: -80.7% (active)
- growth [19]: -20.9% (active)

SMILES: CCCCCc1ccc(S(=O)(=O)Nc2cc(-c3csc(NC(=O)CN4CCN(C)CC4)n3)ccc2OC)cc1
- growth [1]: -58.9% (active)
- growth [2]: -31.1% (active)
- growth [3]: 91.2%
- growth [4]: 6.64% (active)
- growth [5]: -18.2% (active)
- growth [6]: 23.2%
- growth [7]: -93.5% (active)
- growth [8]: -58.5% (active)
- growth [9]: -94% (active)
- growth [10]: -69.4% (active)
- growth [11]: 73.6%
- growth [12]: 63.4%
- growth [13]: 11.8%
- growth [14]: -92.7% (active)
- growth [15]: 103%
- growth [16]: 3.55% (active)
- growth [17]: -15.5% (active)
- growth [18]: 75.2%
- growth [19]: -5.31% (active)

SMILES: C#C[C@]1(O)CC[C@H]2[C@@H]3CC=C4c5sc(-c6cccc(O)c6)nc5CC[C@]4(C)[C@H]3CC[C@@]21C
- growth [1]: -25.2% (active)
- growth [2]: -13.7% (active)
- growth [3]: -52.7% (active)
- growth [4]: -19.8% (active)
- growth [5]: -47.6% (active)
- growth [6]: -54.7% (active)
- growth [7]: -77.1% (active)
- growth [8]: -61.3% (active)
- growth [9]: -62.4% (active)
- growth [10]: -68.8% (active)
- growth [11]: -24.6% (active)
- growth [12]: 7.48% (active)
- growth [13]: -48.6% (active)
- growth [14]: -30.4% (active)
- growth [15]: 2.76% (active)
- growth [16]: -58.7% (active)
- growth [17]: -19.9% (active)
- growth [18]: -66.9% (active)
- growth [19]: -11.8% (active)

SMILES: O=C(NCCN1CCCC1)c1ccc(-c2nc3ccc4[nH]ncc4c3c3c2CCCC3)cc1
- growth [1]: 26.1%
- growth [2]: 4.8% (active)
- growth [3]: 33.7%
- growth [4]: 7.71% (active)
- growth [5]: 10.7%
- growth [6]: 8.15% (active)
- growth [7]: 5.04% (active)
- growth [8]: 18.4%
- growth [9]: -89.6% (active)
- growth [10]: 5.05% (active)
- growth [11]: 10.1%
- growth [12]: 24%
- growth [13]: 8.98% (active)
- growth [14]: 43.3%
- growth [15]: 27.3%
- growth [16]: 15.8%
- growth [18]: -80% (active)
- growth [20]: 9% (active)
- growth [19]: -26% (active)

SMILES: COc1ccc2c(c1)c(CC(=O)[Se]CC#N)c(C)n2C(=O)c1ccc(Cl)cc1
- growth [1]: 7.36% (active)
- growth [2]: -8.37% (active)
- growth [3]: 73%
- growth [4]: 50.3%
- growth [5]: 19.7%
- growth [6]: 8.19% (active)
- growth [7]: -6.8% (active)
- growth [8]: 55.2%
- growth [9]: -35.8% (active)
- growth [10]: 37.6%
- growth [11]: 39.3%
- growth [12]: -2.11% (active)
- growth [13]: 74%
- growth [14]: -3.23% (active)
- growth [15]: -5.49% (active)
- growth [16]: 12%
- growth [18]: -17.1% (active)
- growth [20]: 8.66% (active)
- growth [19]: 10.8%

SMILES: O=C(NNc1nc2cc(F)ccc2n2c(CN3CC4CNCC4C3)ccc12)c1cnccn1 (centres undefined)
- growth [1]: 18.1%
- growth [2]: 29.2%
- growth [3]: 54.3%
- growth [4]: 33.5%
- growth [5]: 27.2%
- growth [6]: 27.2%
- growth [7]: 11.2%
- growth [8]: 1.75% (active)
- growth [9]: 7.74% (active)
- growth [10]: 31.5%
- growth [11]: 30.9%
- growth [12]: 25.9%
- growth [13]: 27.5%
- growth [14]: 19.7%
- growth [15]: 22.4%
- growth [16]: 17.4%
- growth [18]: 36.9%
- growth [20]: 12.1%
- growth [19]: 5.6% (active)

SMILES: CN1CCN(Cc2ccc(NC(=O)c3cncc(C#Cc4cnc5ccc(OCC6(C)COC6)nn45)c3)cc2C(F)(F)F)CC1
- growth [1]: -78.6% (active)
- growth [2]: -37.5% (active)
- growth [3]: -68.7% (active)
- growth [4]: -86.1% (active)
- growth [5]: -62% (active)
- growth [6]: -69% (active)
- growth [7]: -93.2% (active)
- growth [8]: -90.5% (active)
- growth [9]: -93.5% (active)
- growth [10]: -89.2% (active)
- growth [11]: -75.7% (active)
- growth [12]: -83.3% (active)
- growth [13]: -76.2% (active)
- growth [14]: -91.8% (active)
- growth [15]: -73.7% (active)
- growth [16]: -96.1% (active)
- growth [18]: -97.7% (active)
- growth [20]: 1.98% (active)
- growth [19]: 1.9% (active)

SMILES: CN1CCN(Cc2ccc(NC(=O)c3cncc(C#Cc4cnc5ccc(OCC(C)(C)O)nn45)c3)cc2C(F)(F)F)CC1
- growth [1]: -39.2% (active)
- growth [2]: -22.7% (active)
- growth [3]: -46.1% (active)
- growth [4]: -8.47% (active)
- growth [5]: -59.3% (active)
- growth [6]: 2.2% (active)
- growth [7]: -91.8% (active)
- growth [8]: -41.1% (active)
- growth [9]: -91% (active)
- growth [10]: -38.9% (active)
- growth [11]: -80.4% (active)
- growth [12]: -31.2% (active)
- growth [13]: 2.45% (active)
- growth [14]: -87.9% (active)
- growth [15]: -18.5% (active)
- growth [16]: -33.3% (active)
- growth [18]: -84.1% (active)
- growth [20]: 6.09% (active)
- growth [19]: 5.42% (active)

SMILES: O=C(NCCn1ccnc1)c1ccc(-c2nc3ccc4[nH]ncc4c3c3c2CCCC3)cc1
- growth [1]: 97.5%
- growth [2]: 88.4%
- growth [3]: 52.6%
- growth [4]: 55.6%
- growth [5]: 58.6%
- growth [6]: 47.6%
- growth [7]: 89.9%
- growth [8]: 28.8%
- growth [9]: 66.3%
- growth [10]: 62.4%
- growth [11]: 45.3%
- growth [12]: 87.6%
- growth [13]: 81.6%
- growth [14]: 92.4%
- growth [15]: 77.7%
- growth [16]: 88.4%
- growth [18]: 73.5%
- growth [20]: 19.5%
- growth [19]: 29.1%
